# Laboratory results taken from PubChem BioAssay AID1159580 (chemical genetic matrix, 2015).
# Screen size: about 5,500 compounds; about 2,000 (36%) were called active. About 18% were inconclusive and are not listed. This is one part of the list. Values without a mark were called inactive. Cut-off read from the data, not from the text of the source: active = normalized growth mostly below about 0.91 (no sharp cut-off); inconclusive = no clear call, values can overlap the other calls; inactive = mostly above about 0.92.
# Assay: chemical genetic growth profiling, strain panel (AID 1159580);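 note: tested at 20 µM; growth read once vehicle control cultures reached saturation at 30 °C; 1 = growth at the plate median or of vehicle wells; lower values mean less growth of the strain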
# Details: growth OD
compound,measurement,setting,value
Cc1cc(O)c2c(c1O)C(=O)c1c(O)cc(C)c(O)c1C2=O,normalized growth,"S. cerevisiae deletion strains, locus YJR075W, strain HOC1, stronger effect = lower value",1.01
same,normalized growth,"S. cerevisiae deletion strains, locus YKL009W, strain mrt4, stronger effect = lower value",1.05
same,normalized growth,"S. cerevisiae deletion strains, locus YKL068W, stronger effect = lower value",0.995
same,normalized growth,"S. cerevisiae deletion strains, locus YKL085W, strain MDH1 (second series), stronger effect = lower value",1.01
same,normalized growth,"S. cerevisiae deletion strains, locus YKL085W, strain MDH1, stronger effect = lower value",1.01
same,normalized growth,"S. cerevisiae deletion strains, locus YKL160W, strain elf1, stronger effect = lower value",0.985
same,normalized growth,"S. cerevisiae deletion strains, locus YKL190W, strain CNB1, stronger effect = lower value",0.984
same,normalized growth,"S. cerevisiae deletion strains, locus YKR001C, strain vps1, stronger effect = lower value",0.971
same,normalized growth,"S. cerevisiae deletion strains, locus YKR026C, strain gcn3, stronger effect = lower value",0.979
same,normalized growth,"S. cerevisiae deletion strains, locus YKR091W, strain srl3, stronger effect = lower value",0.968
same,normalized growth,"S. cerevisiae deletion strains, locus YLL001W, strain dnm1, stronger effect = lower value",0.966
same,normalized growth,"S. cerevisiae deletion strains, locus YLL026W, stronger effect = lower value",0.988
same,normalized growth,"S. cerevisiae deletion strains, locus YLL041C, strain sdh2, stronger effect = lower value",0.981
same,normalized growth,"S. cerevisiae deletion strains, locus YLR027C, strain aat2, stronger effect = lower value",0.966
same,normalized growth,"S. cerevisiae deletion strains, locus YLR039C, strain RIC1, stronger effect = lower value",0.635 (active)
same,normalized growth,"S. cerevisiae deletion strains, locus YLR058C, strain SHM2, stronger effect = lower value",0.93
same,normalized growth,"S. cerevisiae deletion strains, locus YLR102C, strain apc9, stronger effect = lower value",0.999
same,normalized growth,"S. cerevisiae deletion strains, locus YLR113W, strain HOG1, stronger effect = lower value",1.03
same,normalized growth,"S. cerevisiae deletion strains, locus YLR221C, strain rsa3, stronger effect = lower value",0.948
same,normalized growth,"S. cerevisiae deletion strains, locus YLR258W, strain gsy2, stronger effect = lower value",0.977
same,normalized growth,"S. cerevisiae deletion strains, locus YLR262C, strain YPT6 (second series), stronger effect = lower value",0.887
same,normalized growth,"S. cerevisiae deletion strains, locus YLR262C, strain YPT6, stronger effect = lower value",0.675
same,normalized growth,"S. cerevisiae deletion strains, locus YLR268W, strain sec22, stronger effect = lower value",0.964
same,normalized growth,"S. cerevisiae deletion strains, locus YLR320W, strain mms22, stronger effect = lower value",0.965
same,normalized growth,"S. cerevisiae deletion strains, locus YLR330W, strain CHS5, stronger effect = lower value",0.956
same,normalized growth,"S. cerevisiae deletion strains, locus YLR342W, strain FKS1 (second series), stronger effect = lower value",0.981
same,normalized growth,"S. cerevisiae deletion strains, locus YLR342W, strain FKS1, stronger effect = lower value",0.98
same,normalized growth,"S. cerevisiae deletion strains, locus YLR357W, strain rsc2, stronger effect = lower value",0.976
same,normalized growth,"S. cerevisiae deletion strains, locus YLR370C, strain arc18, stronger effect = lower value",0.987
same,normalized growth,"S. cerevisiae deletion strains, locus YLR371W, strain rom2, stronger effect = lower value",1
same,normalized growth,"S. cerevisiae deletion strains, locus YLR384C, strain iki3, stronger effect = lower value",0.962
same,normalized growth,"S. cerevisiae deletion strains, locus YLR418C, strain cdc73, stronger effect = lower value",1.02
same,normalized growth,"S. cerevisiae deletion strains, locus YML016C, strain PPZ1, stronger effect = lower value",0.958
same,normalized growth,"S. cerevisiae deletion strains, locus YML032C, strain rad52, stronger effect = lower value",0.974
same,normalized growth,"S. cerevisiae deletion strains, locus YML120C, strain ndi1, stronger effect = lower value",0.912 (active)
same,normalized growth,"S. cerevisiae deletion strains, locus YML124C, strain tub3, stronger effect = lower value",0.997
same,normalized growth,"S. cerevisiae deletion strains, locus YMR058W, strain fet3, stronger effect = lower value",0.923
same,normalized growth,"S. cerevisiae deletion strains, locus YMR078C, strain ctf18, stronger effect = lower value",0.981
same,normalized growth,"S. cerevisiae deletion strains, locus YMR125W, strain sto1, stronger effect = lower value",0.99
same,normalized growth,"S. cerevisiae deletion strains, locus YMR129W, stronger effect = lower value",0.981
same,normalized growth,"S. cerevisiae deletion strains, locus YMR205C, strain PFK2, stronger effect = lower value",0.993
same,normalized growth,"S. cerevisiae deletion strains, locus YMR223W, strain ubp8, stronger effect = lower value",0.989
same,normalized growth,"S. cerevisiae deletion strains, locus YMR231W, strain pep5, stronger effect = lower value",0.959
same,normalized growth,"S. cerevisiae deletion strains, locus YMR263W, strain SAP30, stronger effect = lower value",1.01
same,normalized growth,"S. cerevisiae deletion strains, locus YMR307W, strain GAS1, stronger effect = lower value",0.778
same,normalized growth,"S. cerevisiae deletion strains, locus YNL067W, strain RPL9B, stronger effect = lower value",0.991
same,normalized growth,"S. cerevisiae deletion strains, locus YNL071W, strain lat1, stronger effect = lower value",0.984
same,normalized growth,"S. cerevisiae deletion strains, locus YNL128W, strain TEP1, stronger effect = lower value",0.96
same,normalized growth,"S. cerevisiae deletion strains, locus YNL153C, strain GIM3, stronger effect = lower value",0.965
same,normalized growth,"S. cerevisiae deletion strains, locus YNL183C, strain NPR1, stronger effect = lower value",0.951
same,normalized growth,"S. cerevisiae deletion strains, locus YNL209W, strain ssb2, stronger effect = lower value",0.969
same,normalized growth,"S. cerevisiae deletion strains, locus YNL233W, strain BNI4, stronger effect = lower value",0.982
same,normalized growth,"S. cerevisiae deletion strains, locus YNL248C, strain rpa49, stronger effect = lower value",0.95
same,normalized growth,"S. cerevisiae deletion strains, locus YNL250W, strain rad50, stronger effect = lower value",0.974
same,normalized growth,"S. cerevisiae deletion strains, locus YNL271C, strain bni1, stronger effect = lower value",0.987
same,normalized growth,"S. cerevisiae deletion strains, locus YNL298W, strain CLA4, stronger effect = lower value",0.98
same,normalized growth,"S. cerevisiae deletion strains, locus YNL307C, strain MCK1, stronger effect = lower value",1.01
same,normalized growth,"S. cerevisiae deletion strains, locus YNL322C, strain KRE1 (second series), stronger effect = lower value",0.944
same,normalized growth,"S. cerevisiae deletion strains, locus YNL322C, strain KRE1, stronger effect = lower value",0.984
same,normalized growth,"S. cerevisiae deletion strains, locus YNR049C, strain mso1, stronger effect = lower value",0.965
same,normalized growth,"S. cerevisiae deletion strains, locus YNR052C, strain pop2, stronger effect = lower value",0.98
same,normalized growth,"S. cerevisiae deletion strains, locus YOL006C, strain TOP1, stronger effect = lower value",0.491 (active)
same,normalized growth,"S. cerevisiae deletion strains, locus YOL012C, strain htz1",1.11
same,normalized growth,"S. cerevisiae deletion strains, locus YOL147C, strain pex11, stronger effect = lower value",1
same,normalized growth,"S. cerevisiae deletion strains, locus YOR001W, strain rrp6, stronger effect = lower value",0.962
same,normalized growth,"S. cerevisiae deletion strains, locus YOR061W, strain CKA2, stronger effect = lower value",0.934
same,normalized growth,"S. cerevisiae deletion strains, locus YOR069W, strain VPS5, stronger effect = lower value",0.975
same,normalized growth,"S. cerevisiae deletion strains, locus YOR070C, strain gyp1, stronger effect = lower value",0.972
same,normalized growth,"S. cerevisiae deletion strains, locus YOR080W, strain dia2, stronger effect = lower value",0.974
same,normalized growth,"S. cerevisiae deletion strains, locus YOR083W, strain WHI5, stronger effect = lower value",0.964
same,normalized growth,"S. cerevisiae deletion strains, locus YOR106W, strain vam3, stronger effect = lower value",0.937
same,normalized growth,"S. cerevisiae deletion strains, locus YOR136W, strain idh2, stronger effect = lower value",1.01
same,normalized growth,"S. cerevisiae deletion strains, locus YOR144C, strain elg1, stronger effect = lower value",0.988
same,normalized growth,"S. cerevisiae deletion strains, locus YOR184W, strain ser1, stronger effect = lower value",1.02
same,normalized growth,"S. cerevisiae deletion strains, locus YOR231W, strain MKK1, stronger effect = lower value",0.996
same,normalized growth,"S. cerevisiae deletion strains, locus YOR265W, strain rbl2, stronger effect = lower value",0.971
same,normalized growth,"S. cerevisiae deletion strains, locus YOR270C, strain vph1, stronger effect = lower value",0.841
same,normalized growth,"S. cerevisiae deletion strains, locus YOR290C, strain snf2, stronger effect = lower value",0.914
same,normalized growth,"S. cerevisiae deletion strains, locus YOR316C, strain cot1, stronger effect = lower value",0.997
same,normalized growth,"S. cerevisiae deletion strains, locus YPL051W, strain arl3, stronger effect = lower value",0.953
same,normalized growth,"S. cerevisiae deletion strains, locus YPL055C, strain LGE1, stronger effect = lower value",1.01
same,normalized growth,"S. cerevisiae deletion strains, locus YPL078C, strain atp4, stronger effect = lower value",0.982
same,normalized growth,"S. cerevisiae deletion strains, locus YPL106C, strain sse1, stronger effect = lower value",0.953
same,normalized growth,"S. cerevisiae deletion strains, locus YPL240C, strain hsp82, stronger effect = lower value",0.98
same,normalized growth,"S. cerevisiae deletion strains, locus YPL241C, strain CIN2, stronger effect = lower value",0.995
same,normalized growth,"S. cerevisiae deletion strains, locus YPL256C, strain CLN2, stronger effect = lower value",0.993
same,normalized growth,"S. cerevisiae deletion strains, locus YPR119W, strain clb2, stronger effect = lower value",0.986
same,normalized growth,"S. cerevisiae deletion strains, locus YPR141C, strain kar3, stronger effect = lower value",0.978
same,normalized growth,"S. cerevisiae deletion strains, locus YPR163C, strain tif3, stronger effect = lower value",1
same,normalized growth,"S. cerevisiae deletion strains, locus YPR167C, strain met16, stronger effect = lower value",0.989
same,normalized growth,"S. cerevisiae deletion strains, strain wtn01, stronger effect = lower value",0.998
same,normalized growth,"S. cerevisiae strains, strain wild type, stronger effect = lower value",0.989
